Source: PubChem BioAssay AID489017 (The Scripps Research Institute Molecular Screening Center, 2010)
Unmarked numbers belong to inactive results. No rule for the calls is given here.

Test system: Potassium Channel [KATP]
Experiment: off-target binding and CYP450 inhibition panel, profiling panel, selectivity assay for S1P4 antagonist project, biochemical, Ricerca HitProfilingScreen (AID 489017)
Settings: Ricerca receptor/enzyme binding panel plus CYP450, at 10 µM, stronger effect = higher value

CCc1cccc(CC)c1NC(=O)c1ccc(-c2cc(Cl)ccc2Cl)o1
inhibition: 14%
